TDP1 block – blocks human tyrosyl-DNA phosphodiesterase 1. Q9NUW8. recombinant TDP1, AlphaScreen DNA substrate cleavage. Potency, µM (titrated, usually from 130 µM), without a hit: at the top dose activity change, negative = inhibition, usual class: inhibitors. 350,000 compounds, 0.28% hits; active = well fitted curve in the direction sought with a large enough effect; inconclusive = small, poorly fitted or top-dose-only effect, or another doubt; inactive = no such curve, though single readings can be large; an effect the other way counts as inactive or inconclusive; note: % is set by controls: 0 for no effect and ±100 for the full control effect; nearly all actives have a fitted effect of over 40% in size
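Recombinant E. coli-expressed Tdp1 (1 nM) preincubated with compound 15 min at RT, then 5'-biotin/3'-phosphotyrosine-FITC DNA substrate (15 nM) added for 5 min. AlphaScreen beads (10 ug/ml) added, 10 min RT; tyrosine-FITC cleavage read as signal loss.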
Rango-impB inh – inhibitors of Rango-importin beta complex formation. Q14974. Rango CFP/YFP FRET sensor + importin beta, 45 min. Potency, µM (top dose mostly 92.2 µM), without a hit: top-dose inhibition of complex formation. 340,000 compounds, 0.031% hits;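 note: 0% = DMSO wells and 100% = buffer wells lacking importin beta; nearly all actives have a fitted effect of over 15% in size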
Target sequence (Q14974 whole entry, looked up): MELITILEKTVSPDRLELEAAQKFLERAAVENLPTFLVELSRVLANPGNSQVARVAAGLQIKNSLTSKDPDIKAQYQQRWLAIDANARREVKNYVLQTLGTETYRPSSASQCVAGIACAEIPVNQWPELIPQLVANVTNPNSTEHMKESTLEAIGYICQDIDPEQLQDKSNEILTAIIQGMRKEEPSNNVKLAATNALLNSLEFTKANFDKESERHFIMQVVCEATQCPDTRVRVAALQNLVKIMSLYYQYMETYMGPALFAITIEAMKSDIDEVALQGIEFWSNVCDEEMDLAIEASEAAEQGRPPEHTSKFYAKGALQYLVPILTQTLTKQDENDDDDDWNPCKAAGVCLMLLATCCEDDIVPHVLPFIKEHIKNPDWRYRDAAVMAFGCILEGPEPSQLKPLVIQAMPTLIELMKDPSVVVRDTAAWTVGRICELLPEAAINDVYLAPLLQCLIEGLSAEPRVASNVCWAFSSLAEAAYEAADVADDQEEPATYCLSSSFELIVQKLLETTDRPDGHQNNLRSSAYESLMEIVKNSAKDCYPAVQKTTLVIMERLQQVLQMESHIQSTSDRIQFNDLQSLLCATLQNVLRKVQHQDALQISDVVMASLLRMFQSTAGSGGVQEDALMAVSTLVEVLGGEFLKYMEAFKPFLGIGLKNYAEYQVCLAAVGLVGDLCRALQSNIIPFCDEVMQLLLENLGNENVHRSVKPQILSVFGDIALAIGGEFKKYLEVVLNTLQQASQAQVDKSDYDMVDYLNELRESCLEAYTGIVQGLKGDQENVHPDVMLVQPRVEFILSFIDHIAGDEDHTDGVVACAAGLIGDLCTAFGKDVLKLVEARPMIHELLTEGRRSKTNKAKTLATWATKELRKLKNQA
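Inhibition scored from the CFP 486 nm/YFP 530 nm FRET ratio 45 min after adding 0.125 microM importin beta to 50 nM Rango biosensor preincubated 5 min with compound (room temperature, PBS with DTT, Tween-20, BSA). No-importin wells as positive control.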
Rango release inh – inhibition of RanGTP-driven Rango-importin beta dissociation. O95149+P62826. Biochemical FRET Rango-importin beta, RanGTP-induced dissociation. Potency, µM (series often up to 46.1 µM), without a hit: at the highest dose activity change, negative = inhibition. 340,000 compounds, 0.071% hits. AID 540253; note: % of control where 0% means no effect; nearly all actives have a fitted effect of over 45% in size
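Quantitative HTS using a FRET biosensor: 0.1 uM Rango, 0.25 uM importin beta, 0.6 uM Ran, 2 mM GTP, 0.2 uM RCC1 final, PBS with DTT, Tween-20 and BSA. Post-read taken 45 min after Ran addition.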
ALOX12 inh – ALOX12 (human) lipoxygenase inhibition; purified 12hLO, xylenol orange hydroperoxide absorbance; Potency, µM (series often up to 108 µM), without a hit: at the top dose activity change, negative = inhibition, most hits filed as inhibitors; 580,000 compounds, 1.1% hits; P18054; AID 1671190; active = well fitted curve in the direction sought with a large enough effect; inconclusive = small, poorly fitted or top-dose-only effect, or another doubt; inactive = no such curve, though single readings can be large; an effect the other way counts as inactive or inconclusive; note: % is set by controls: 0 for no effect and ±100 for the full control effect
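Hydroperoxide product was detected by ferrous iron/xylenol orange as the 573 to 405 nm absorbance ratio. Arachidonic acid at 40 uM (final) was turned over for 30 min at room temperature by 150 nM human 12hLO, pH 7.0 Hepes buffer, after 15 min compound preincubation.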
ClpP mod – qHTS Assay for Activators of ClpP; ATP-dependent Clp protease proteolytic subunit (Bacillus subtilis (strain 168)), P80244; purified B. subtilis ClpP, FRET peptide cleavage, 20 min; Potency, µM (highest dose often 57.5 µM), for the others: at the top dose activity change, negative = active; 340,000 compounds, 1.9% hits; active = well fitted falling curve with a large enough effect; inconclusive = small, poorly fitted or top-dose-only effect; inactive = no such curve, though single readings can be large or run the other way; note: the source files actives as falling curves though it sought activators and does not explain the sign; nearly all actives have a fitted effect of over 65% in size
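Purified B. subtilis ClpP, 10 microg/mL final in Tris/HCl pH8 with KCl, BSA, glycerol and Tween-20, cleaved an Abz/nitrotyrosine-quenched decapeptide. Fluorescence (ex 320, em 430) was read at 0 and 20 min at room temperature. Delta was normalized to 5.8 microM ADEP and DMSO/no-enzyme controls.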
PTAP TSG101 blk – blocks PTAP/TSG101 interaction to inhibit HIV-1 budding; Q99816; Fluorescence polarization, FITC-PTAP peptide / Tsg101 binding; Potency, µM (titrated, usually from 115 µM), for the others: top-dose activity change, negative = inhibition, actives largely listed as inhibitors; 340,000 tested, under 10 active; active = well fitted inhibition curve with a large enough effect in the main read-out, with a control signal flat, not every such curve was filed as active; inconclusive = small, poorly fitted or top-dose-only effect, or effect the other way, or a change in a side signal; inactive = no such curve, though single readings can be large or run the other way; note: % of control where 0% means no effect
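Steps: Tsg101 binding domain dispensed (10 uM final), compounds pinned in DMSO, FITC-labeled PTAP-motif peptide added (50 nM final); after 20 min binding at room temperature, polarization measured.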
Numbers without * were called inactive; ? = inconclusive; / = not tested or not shown; [ ] = dose if it differs, or a comment. Only some compounds are listed: those with a hit (about 2.4% of all), similar ones and a draw of the others. Unless noted, calls come from the whole dose curve. Potency is the fitted concentration of half-maximal effect.

SMILES | TDP1 block | Rango-impB inh | Rango release inh | ALOX12 inh | ClpP mod | PTAP TSG101 blk
Fc1ccccc1-c1nc(N2CCN(c3cccc(Cl)c3)CC2)c2ccccc2n1 | -4%[12.3 µM] | / | / | -24% | 32µM* | /
COc1ccc(Br)c(C(=O)N2CCN(S(=O)(=O)/C=C/c3ccccc3)CC2)c1 | -2% | 1% | 31% | -6% | 28µM* | -2%
COc1ccc(/C(C)=N/NC(=S)NCc2ccco2)cc1 | 11% | 1% | 13% | 40µM* | 1% | 0%
CCC(=O)Oc1c(Sc2ccc(Cl)cc2)c(C)nn1-c1ccccc1 | 12% | / | / | 16µM* | -4% | /
CC#CCn1cc2c3c(cccc31)[C@H](CC(C)C)N[C@H](C(=O)NC(C)C)C2 | / | / | / | 4%[176 µM] | / | /
CCOC(=O)c1sc2nc(C)c3c(c2c1N)CC(C)(C)OC3 | -1% | 1% | 4% | -2% | 28µM* | -1%
Cn1nccc1CN1CCCC(c2nn(-c3ccc(Cl)cc3)c(=O)[nH]2)C1 (stereo not drawn) | / | / | / | -16% | / | /
COc1cc2c(C#N)c(N3CCCC3)nc(N)c2c(N)n1 | / | ? | ? | 11% | 4% | 2%
COC(=O)CNC(=O)Cn1ccc2c(Cl)cccc21 | / | / | / | 16% | / | /
COc1ccccc1C(=O)NCCN1CCC(n2c(=O)[nH]c3ccccc32)CC1 | / | / | / | ? | 0% | /
OC(c1ccco1)c1nc(-c2cccs2)cs1 (stereo not drawn) | / | / | / | 18µM* | -1% | /
CCOC(=O)N1c2ccc(C(F)(F)F)cc2[C@@H](N(Cc2cc(C(F)(F)F)cc(C(F)(F)F)c2)C(=O)OC)C[C@H]1CC | / | / | / | 8%[57.4 µM] | / | /
Cc1ccc2[nH]c3c(c2c1)CN(C(=O)CN1CCN(c2cccc(C)c2C)CC1)CC3 | 7% | ? | ? | 40µM* | -1% | -14%
CNC(=O)Cn1nc(C2CCN(C(=O)Cc3ccsc3)CC2)c2c1CCOC2 | / | / | / | 44% | / | /
COc1cc(CC(=O)OCC(=O)Nc2ccccc2OC(F)F)cc(OC)c1OC | / | / | / | 0% | / | /
Cc1ccc(C)c(SCC(=O)OCC(=O)c2ccco2)c1 | / | -5% | -7% | 40µM* | 0% | -5%
NC(=O)c1ccc(OCC2CCCO2)cc1 (stereo not drawn) | 6% | -1% | 25% | -6% | / | -1%
CCc1ccc(N2C=C(C(=O)OC)C(c3ccccc3F)C(C#N)=C2N)cc1 (stereo not drawn) | / | / | / | 45µM* | -13% | /
OCc1cn(-c2ccccc2)nc1-c1ccc2c(c1)OCCO2 | -7% | -2% | -6% | 0% | 28µM* | -3%
COC(=O)c1ccccc1NS(=O)(=O)c1ccc(F)cc1 | -2% | -4% | -12% | ? | -2% | -9%
CC(=O)Nc1ccc(S(=O)(=O)NC(CC(=O)N(C)Cc2ccccc2)C(C)C)cc1 (stereo not drawn) | 3% | -1% | 26% | -11% | 14µM* | -2%
O=C(C1CCOCC1)N1CCC(Oc2cccnc2)C1 (stereo not drawn) | / | / | / | 1% | / | /
Cc1ccc(CNC(=O)CSc2nc3cc([N+](=O)[O-])ccc3o2)cc1 | / | / | / | -18% | / | /
C/C(CC12CC3CC(CC(C3)C1)C2)=N\O | / | / | / | -3% | / | /
CC(=O)N[C@@H](Cc1c[nH]c2ccccc12)C(=O)N1CCC(C)CC1 | / | / | / | 6% | / | /
SMILES | TDP1 block | Rango-impB inh | Rango release inh | ALOX12 inh | ClpP mod | PTAP TSG101 blk
O=C(CCSc1nc(-c2ccc3c(c2)OCO3)cc(C(F)(F)F)n1)NCc1ccccc1 | 1% | 1% | -8% | 0% | -3% | -5%
CCN1C(=O)C2(CCN(C(=O)NC3CCCCC3)CC2)c2ccccc21 | / | / | / | 34% | / | /
COc1ccc(/C=N/Nc2nncn2N)cc1Br | / | 2% | -8% | 58% | 16µM* | -1%
Nc1nc2c(s1)CCc1ccccc1-2 | / | -1% | 2% | ? | -17% | 0%
COc1ccc(Cc2n[nH]c(=S)n2CC(C)C)cc1 | / | / | / | 14µM* | / | /
CCCN(CC1CCOC1)S(=O)(=O)c1ccc(C)c(F)c1 (stereo not drawn) | / | / | / | 0% | / | /
COc1cccc(C2=Cc3ccc(F)cc3C(CC(C)=O)N2c2ccc(-c3cncnc3)cc2)c1 (stereo not drawn) | / | / | / | 32µM* | ? | /
Cc1ccc(-c2ccccc2NC(=O)CS(=O)CC(=O)Nc2ccc(C)c(Cl)c2)o1 (stereo not drawn) | / | ? | -14% | 40µM* | 0% | 1%
Cc1ccc(NC(=O)/C=C/c2ccc([N+](=O)[O-])s2)cc1 | 0% | -13% | 0.73µM*[inhibitor] | 4% | -3% | -1%
COC(=O)c1coc(-c2ccc(OC)cc2)c1C(=O)OC | -2% | -1% | 10% | 4% | 32µM* | -6%
Cc1ccc(NC(=S)NC(=O)c2ccc(F)cc2)cc1S(=O)(=O)Nc1cccc(Cl)c1 | -5% | 14% | -4% | 13µM* | -2% | -2%
O=C1NCc2ccccc2CC12CCN(Cc1ccc(Oc3ccccc3)cc1)C2 (stereo not drawn) | / | / | / | 35µM* | / | /
COc1ccccc1-c1n[nH]c(=S)n1N | 5% | -3% | 5% | 14µM* | -4% | 0%
CCc1ccc2[nH]c(=O)c(CN(CCN(C)C)C(=O)Nc3ccccc3OC)cc2c1 | 4% | 4% | -3% | 0% | 28µM* | -2%
CCCn1c(/C=C/c2ccco2)nc2ccccc21 | 8% | ? | ? | ? | -27% | 1%
Cn1nnnc1Sc1ccc(C(=O)O)cc1[N+](=O)[O-] | / | -1% | 1% | -18% | / | -6%
COc1ccc(-c2c(-c3ccccc3OC)sc3ccccc23)cc1OC | / | 3% | 2% | 3% | 28µM* | -3%
O=Cc1cccn1-c1cccc(Cl)c1Cl | / | / | / | -22% | / | /
CC(=O)N1CCCN(CC[C@H]2CN(C(=O)c3ccnc(Cl)c3)CC[C@H]2CC(=O)O)CC1 | / | / | / | 1% | / | /
O=c1ccc(-c2cc(-c3cccc4cn[nH]c34)cn3cncc23)c[nH]1 | / | / | / | 32µM* | / | /
COc1cc(/C=C(\C#N)c2cccc(Cl)c2)c(Br)cc1OCc1ccc(F)cc1 | / | / | / | 4% | / | /
CCCN(CCC)c1nc2ccccc2nc1C(C#N)C(=O)OCCOC (stereo not drawn) | 1% | ? | ? | ? | -7% | -3%

Screens deposited in PubChem BioAssay by National Center for Advancing Translational Sciences (NCATS).
